This note sets out measurements from PubChem BioAssay AID504408 (Broad Institute, 2011).

Screen size: about 300,000 compounds; about 5,200 (1.7%) were called active. The entries come from a sample that favours actives as a whole. A number with no mark means an inactive call.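 How the source made its calls: active means mean replicate activation of at least 50% with a set share of replicates each reaching 50%; inconclusive means only one of those two conditions met; inactive means mean below 50% and too few replicates reaching it.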

The nature of this test: HSF-1 response element luciferase induction – NIH3T3-HGL cells, MG132 stress, luminescence, single point, primary screen (AID 504408).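 Further: 0% = median of the neutral control wells and 100% = twice that signal.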 The following applies: NIH3T3-HGL HSF-1 luciferase reporter, MG132, 8 h; at 9 µM; stronger effect = higher value; 100% = twice DMSO control signal.
As for `O=C(CN1C(=O)NC2(CCCC2)C1=O)OCCOc1ccc(F)cc1`, the activation was 3.21%.
As for `Cc1cccc(C)c1OCCN1CCOCC1`, the figure is 3.56%; as for `CCN(CC)S(=O)(=O)c1ccc(-c2cn3ccc(C)cc3n2)cc1`, 58.1% (active).
As for `Cc1nn(C)cc1C(=O)c1ccccc1`, the figure is 5.22%; as for `O=C(Nc1ccccc1)Nc1nc2ccccc2s1`, 61.1% (active); as for `CCOC(=O)c1cc(NC(=O)c2cccnc2)ccn1`, -78.8%.
As for `COc1ccc(S(=O)(=O)Nc2ccc3c(c2)OCO3)cc1Cl`, the figure is -5.83%; as for `Cn1c(=S)sc2ccc3ccccc3c21`, -1.53%.
As to `CC1=C(/C=C/C(C)=C/C=C/C(C)=C/C=C/C=C(C)/C=C/C=C(C)/C=C/C2=C(C)CCCC2(C)C)C(C)(C)CCC1`, the activation was 54.5% (active).
As for `Cc1cccc(NC(=O)NC(=S)NC(=O)c2ccccc2)c1`, the figure is 13.9%.
As for `COc1cc(/C=N\Nc2ccc([N+](=O)[O-])cn2)ccc1OCC(=O)O`, the figure is 0.194%; as for `CCCCn1c(N)c(N(CCC(C)C)C(=O)CC2OC(=O)c3ccccc32)c(=O)[nH]c1=O` (centres undefined), -3.07%; as for `CN(C)CCCn1c(N)c(C#N)c2nc(C#N)c(C#N)nc21`, 76.2% (active).
As for `CCN(CC(=O)NCc1cccs1)C(=O)c1ccc(OC)c(S(=O)(=O)N2CCOCC2)c1`, the figure is -5.75%; as for `Cc1ccc(S(=O)(=O)N2CCCCC2)cc1C(=O)N(C)CC(=O)Nc1cccc(F)c1`, 5.46%; as for `CC(C)c1cc(C(=O)N/N=C/C(Br)=C/c2ccccc2)n[nH]1`, 40.2%.
As to `CCc1c(C)sc(NC(=O)c2ccc(Br)o2)c1C(=O)OC`, the activation is 64.8% (active).
For `O=C(NCCSc1ncc(-c2ccccc2)[nH]1)c1ccco1` the value was 10.6%.
For `O=C(c1ccc(Cl)c(S(=O)(=O)N2CCCCC2)c1)N1CCCCCC1` the value was -11.6%; for `CCN(C(=O)COC(=O)C1CCN(S(=O)(=O)c2ccc(C)c(C)c2)CC1)C1CCS(=O)(=O)C1` (centres undefined), 1.03%; for `O=C(OCCOCn1cc(Br)c(=O)[nH]c1=O)c1ccccc1`, -0.69%.
For `CC(/C=N/NC(=O)c1ccncc1)=C\c1ccco1` the value was 27.6%; for `Cc1ccc(OC(=O)c2cc3ccccc3o2)cc1`, 5.61%; for `CNc1nc(-c2ccccc2)cc(-c2ccccc2)n1`, 74.1% (active).
For the molecule `Cc1cc(C)cc(OCC(=O)O/N=C(\N)Cc2ccc([N+](=O)[O-])cc2)c1`, the activation was 59.9% (active).
As for `Cc1noc(C)c1COc1ccc2ccc(=O)oc2c1`, the figure is 0.156%; as for `CCOC(=O)C(C(=O)OCC)C(C#N)c1ccccc1` (centres undefined), 14.7%.
As for `CCn1c2ccccc2c2cc(NC(=O)C/C(C)=N/NC(=O)c3ccccc3N)ccc21`, the figure is 87.9% (active); as for `O=C(NNC(=O)c1ccc(Cl)cc1Cl)c1cccs1`, 25.3%; as for `COCCN(C(=O)COC(=O)Cc1cccc(OC)c1)c1c(N)n(Cc2ccccc2)c(=O)[nH]c1=O`, 2.54%.
As for `CCOc1ccc(S(=O)(=O)N2CCC(C(=O)OCc3ccc(OC)cc3)CC2)cc1`, the figure is 10.2%; as for `O=C(NC1CCCC1)c1ccc(Br)s1`, 7.08%; as for `CC1C(=O)N2CCCc3cc(S(=O)(=O)NCc4ccc(F)cc4)cc1c32` (centres undefined), 5.48%.
On to `CCCCCN1CC(O)=C(c2nc(-c3ccc(Cl)cc3)cs2)C1=N`, for which the activation was -2.24%.
For `O=C(CNC(=O)c1cc2c(s1)CCC2)Nc1ccccc1Br`, the activation was 14.7%.
For `Cc1cc(=O)oc2cc(NC(=O)C(C)Oc3ccccc3)ccc12` (centres undefined), the activation was -3.4%.
As for `N#C/C(=C(\O)CCl)c1nnc2n1CCCCC2`, the figure is -4.83%; as for `Cc1cc(CO)nn1-c1ccc([N+](=O)[O-])cc1`, -10.6%; as for `O=C(NCC(c1ccco1)N1CCc2ccccc2C1)c1ccccc1Cl` (centres undefined), 6.39%.
In the case of `Cc1c(CNCCc2ccccc2)c(C(=O)O)c(C)n1-c1ccccc1`, the activation was 60.5% (active).
For `COc1cc(-c2nnc(NC(=O)C3=COCCO3)o2)cc(OC)c1OC` the value was -3.05%; for `O=C(COC(=O)c1ccccc1SCC(=O)N1CCCC1)Nc1ccccc1OC(F)F`, 5.14%.
As for `O=C(OCc1nnc(-c2ccccc2)o1)c1cc(=O)[nH]c2ccccc12`, the figure is -8.33%; as for `c1ccc(-n2ncc3c(N4CCCC4)ncnc32)cc1`, 41.2%; as for `CCOc1ccc(NC(=O)CN(C)C(=O)COc2cccc(CC)c2)cc1OCC`, -14.1%.
For `CCC(c1nnnn1Cc1ccco1)N(Cc1cc2cc(OC)ccc2[nH]c1=O)C1CCCCC1` (centres undefined) the value was 136% (active); for `CSc1ccc(/C=N\NC(=O)COc2ccc(Cl)cc2Br)cc1`, 0.476%; for `COCCn1c(SCC(=O)N2CCCCCC2)nc2c(c1=O)SCC2`, 2.01%.
For the molecule `CCOC(=O)C1C(=O)NC(N2CCN(c3ccccc3)CC2)=NC1c1ccco1` (centres undefined), the activation was -4.78%.
For `O=C(NNc1ncnc2c1cnn2-c1ccccc1)c1ccco1` the value was 13.2%; for `CCOC(=O)CC1C(=O)NCCN1c1nc2c(C)cccn2c(=O)c1/C=C1\SC(=S)N(C(C)CC)C1=O` (centres undefined), -29%; for `O=C1CCc2cc(S(=O)(=O)Nc3ccc(C(F)(F)F)cc3)cc3c2N1CC3`, 15.1%.
Regarding `O=C(NNC(=S)Nc1ccc(Br)cc1Cl)c1ccco1`, the activation was 59% (active).
As for `Cc1ccc(S(=O)(=O)N(C)C)cc1NC(=O)COC(=O)C1COc2ccccc2O1` (centres undefined), the figure is -5.78%; as for `O=C(COc1ccccc1Cl)Nc1ccccc1C(=O)NC1CC1`, -14.4%.
For `CCOC(=O)c1cccc(NC(=O)CCOc2ccccc2)c1` the value was 9.76%.
For `Cc1ccc2nnn(Cc3cccc(C(C)(C)C)c3O)c2c1` the value was 59.9% (active); for `COc1ccccc1N1N=C(c2cccs2)CC1c1ccccc1` (centres undefined), 9.62%; for `Cc1ccc(Cl)c(OCC(=O)N(C)CC(=O)Nc2ccc(N3CCOCC3)cc2)c1`, 1.72%.
Regarding `Cc1ccc(N/C=C/C(=O)c2ccccc2)cc1C`, the activation is 77.8% (active).
As to `CCc1ccc(NC(=O)c2ccc(Cn3cc([N+](=O)[O-])cn3)cc2)cc1`, the activation is -1.45%.
As for `CC(=O)N1CCN(C(=O)c2cc(-c3ccc(C)o3)nc3ccccc23)CC1`, the figure is -3%; as for `CC(OC(=O)c1ccc(-n2cnnn2)cc1)C(=O)NCc1ccccc1` (centres undefined), -14%; as for `COc1ccc(C(=O)n2nc(-c3ccc(Cl)cc3)nc2N)cc1OC`, 71.9% (active).
For `Cc1csc(NC(=O)C2=COCCO2)n1` the value was 13%; for `CCC(=O)NC(=S)Nc1ccc(NC(=O)c2ccco2)c(Cl)c1`, 7.81%; for `Cc1nn2cc(-c3ccc(Cl)cc3)cnc2c1Br`, 58.7% (active).
For `O=C(Nc1cccc2ncccc12)c1ccc(-c2ccc(Cl)cc2Cl)o1` the value was 38.2%; for `CC(=O)Nc1ccc(/C=C/C(=O)c2ccccc2)cc1`, 30.2%; for `Oc1ccccc1C1=NN(c2ccccc2)C(c2ccccc2)C1` (centres undefined), 0.471%.
On to `CCn1c2ccc(F)cc2c2nnc(SCCN3CCOCC3)nc21`, for which the activation is -5.84%.
As to `CCN1C(=O)[C@@H]2[C@@H](c3ccc(-c4ccccc4)cc3)N3CCCC[C@@]3(C(=O)OC)[C@@H]2C1=O`, the activation is 16.1%.
As for `COc1ccc2c(c1)O/C(=C\c1ccccc1O)C2=O`, the figure is 61.8% (active); as for `CC(OC(=O)CNC(=O)c1ccco1)C(=O)Nc1ccc(Cl)cn1` (centres undefined), 0.765%.
As for `CC(=NCc1ccc2c(c1)OCO2)C1=C(O)c2ccccc2C1=O`, the figure is 33.7%; as for `O=C(NCCCn1ccnc1)c1cc(-c2ccccc2)on1`, 52.5% (active); as for `CC(C)Nc1nnc(SC(C)C(=O)N(C)C2CCCCC2)s1` (centres undefined), 7.73%.
As for `CC1(c2nnc(Cc3ccccc3)o2)CC(c2ccccc2F)=NO1` (centres undefined), the figure is 4.53%; as for `Cc1ccc(C2(C)NC(=O)N(CC(=O)Nc3ccccc3C(=O)N3CCCCC3)C2=O)cc1` (centres undefined), 20.7%.
On to `CCSc1nnc(-c2cc3c(s2)-c2ccccc2CC3)o1`, for which the activation is 51.8% (active).
`O=C(N/N=C/c1ccc([N+](=O)[O-])o1)c1cn(-c2ccccc2)nc1-c1ccc(F)cc1`: the activation is 3.06%.
As for `O=C(Cc1c(O)c2ccccc2[nH]c1=O)NCc1ccccc1`, the activation is 55.5% (active).
For `O=C(NCCc1c[nH]c2ccccc12)c1cccc(Br)c1` the value was 7.52%.
As for `CC(OC(=O)C1CC(=O)N(Cc2ccccc2)C1)C(=O)Nc1ccccc1[N+](=O)[O-]` (centres undefined), the activation was 8.17%.
As for `CCCn1c(C)cc(-c2csc(NC(=O)CCc3nc4ccccc4c(=O)[nH]3)n2)c1C`, the figure is -8.73%; as for `N[C@@H](Cc1ccccc1)C(=O)N1CCOCC1`, -19.9%; as for `COc1ccc(C2NC(=O)c3ccccc3N2)cc1` (centres undefined), 73.7% (active).
As for `COc1ccc(S(=O)(=O)N2CCOC23CCN(S(=O)(=O)c2ccc([N+](=O)[O-])cc2)CC3)cc1`, the figure is 0.627%; as for `COc1ccc(C(=O)Nc2cccc(NC(=O)c3ccc(OC)cc3OC)n2)c(OC)c1`, -34.1%.
As for `O=[N+]([O-])c1ccccc1/C=C/CN1CCCC(CO)C1` (centres undefined), the figure is -4.33%; as for `COC(=O)c1ccc(NS(=O)(=O)c2cc3c4c(c2)C(C)C(=O)N4CCC3)cc1` (centres undefined), 21.6%; as for `O=C(COC(=O)CNS(=O)(=O)c1ccc(F)c(F)c1F)NC1CCCC1`, -12.4%.
In the case of `CC(C)(C)C(=O)COC(=O)c1cc(S(=O)(=O)N2CCCCC2)ccc1N1CCOCC1`, the activation is -1.57%.
As for `COc1ccc(-c2c3c(=O)n(C)c(=O)n(C)c3cn2NC(C)=O)cc1`, the figure is -5.15%.
